Experimental data: the supplement of paper PMC6522484
± gives the standard deviation of the averaged measurements.

Experiments:
DLD1 [1] = assay: cell viability (CellTiter-Glo) relative to plate median (fraction of plate median); higher = more viable cells; conditions: 5 µM; treatment time 24 h; reporter: 7TFP
Outline: (§1)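 Colorectal cancer cells stably transduced with lentiviral TCF/Wnt firefly luciferase reporters were seeded in 384-well plates and dosed 24 h later with library compounds at a final 5 µM for 24 h. Firefly luciferase or CellTiterGlo luminescence was then read on a Tecan F500 from parallel plates. Signals were normalised per well to the plate median without log transformation, additively in webcellHTS2, and averaged over two independent replicates.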

HCT116 = assay: as above; conditions: 5 µM; treatment time 24 h; reporter: TCF4/Wnt
Outline: as §1

SW480 [2] = assay: as above; conditions: 5 µM; treatment time 24 h; reporter: 7TFP
Outline: as §1

DLD1 [3] = assay: TCF/Wnt firefly luciferase reporter signal relative to plate median (fraction of plate median); higher = higher Wnt reporter signal; conditions: 5 µM; treatment time 24 h; reporter: 7TFP
Outline: as §1

SW480 [4] = assay: as above; conditions: 5 µM; treatment time 24 h; reporter: 7TFP
Outline: as §1

Compound	cell viability (DLD1 [1])	cell viability (HCT116)	cell viability (SW480 [2])	TCF/Wnt firefly luciferase reporter signal (DLD1 [3])	TCF/Wnt firefly luciferase reporter signal (SW480 [4])
COc1ccc(CN(CCN(C)C)c2ncccn2)cc1	0.994 ± 0.0057	0.969 ± 0.086	1 ± 0.055	0.9635 ± 0.00071	0.931 ± 0.021
Nc1ccc(S(=O)(=O)Nc2ccc(Cl)nn2)cc1	1.06 ± 0.096	1.03 ± 0.035	1.08 ± 0.05	0.954 ± 0.028	1.09 ± 0.042
CC(=O)Nc1ccc(OC(=O)c2ccccc2O)cc1	0.999 ± 0.016	0.989 ± 0.03	0.978 ± 0.074	1 ± 0.095	0.891 ± 0.043
CCCc1nc(C(C)(C)O)c(C(=O)OCc2oc(=O)oc2C)n1Cc1ccc(-c2ccccc2-c2nnn[nH]2)cc1	0.99 ± 0.015	0.978 ± 0.045	1.01 ± 0.047	1.11 ± 0.11	1.11 ± 0.042
CCn1cc(C(=O)O)c(=O)c2cnc(N3CCNCC3)nc21	0.976 ± 0.049	0.943 ± 0.12	1 ± 0.025	0.891 ± 0.21	0.98 ± 0.13
COc1ccccc1N1CCN(CCCNc2cc(=O)n(C)c(=O)n2C)CC1	0.938 ± 0.037	0.885 ± 0.018	0.93 ± 0.025	1.03 ± 0.05	0.953 ± 0.081
CCCCOc1ccc(C(=O)CCN2CCCCC2)cc1	0.832 ± 0.12	0.87 ± 0.033	0.931 ± 0.045	1.09 ± 0.23	1.17 ± 0.092
CC(C)c1c(O)ccc2c1CC[C@H]1C(C)(C)CCC[C@]21C	1.16 ± 0.12	1 ± 0.13	1.03 ± 0.076	0.855 ± 0.11	0.996 ± 0.035
CC(=O)N(O)CCCCCNC(=O)CCC(=O)N(O)CCCCCNC(=O)CCC(=O)N(O)CCCCCN	0.987 ± 0.015	0.95 ± 0.032	0.89 ± 0.073	0.869 ± 0.067	1.06 ± 0.021
OCC(O)C(O)C(O)C(O)C(O)CO (stereo not given)	1.05 ± 0.042	1.035 ± 0.0071	0.986 ± 0.049	0.9515 ± 0.005	1.02 ± 0.091
C[C@]12CCC(=O)C=C1CC[C@@H]1[C@@H]2C(=O)C[C@@]2(C)[C@H]1CC[C@]2(O)C(=O)CO	0.888 ± 0.14	1.02 ± 0.12	0.957 ± 0.0057	0.914 ± 0.093	0.761 ± 0.013
CC1(C)S[C@@H]2[C@H](NC(=O)C(C(=O)O)c3ccccc3)C(=O)N2[C@H]1C(=O)O (stereo not given in full)	0.912 ± 0.073	0.9345 ± 0.0064	0.9405 ± 0.005	0.999 ± 0.13	1.05 ± 0.021
Cc1cc(O)c2c(c1O)C(=O)c1c(O)cc(C)c(O)c1C2=O	0.979 ± 0.019	0.968 ± 0.1	0.986 ± 0.063	0.964 ± 0.039	1.01 ± 0.014
OC[C@@H](O)[C@@H](O[C@@H]1O[C@H](CO)[C@@H](O)[C@H](O)[C@H]1O)[C@H](O)[C@@H](O)CO	0.959 ± 0.058	1.01 ± 0.058	1.01 ± 0.03	1.08 ± 0.12	1.11 ± 0.014
Cn1c(=O)[nH]c(=O)c2[nH]cnc21	0.955 ± 0.026	0.8635 ± 0.0064	0.967 ± 0.032	1.09 ± 0.17	1.16 ± 0.042
CC(=O)O[C@H]1CC[C@]2(C)[C@H]3CC=C4[C@@H]5CC(C)(C)CC[C@]5(C(=O)O)CC[C@@]4(C)[C@]3(C)CC[C@H]2C1(C)C	1.06 ± 0.05	1.11 ± 0.11	1.02 ± 0.033	1.03	1.03 ± 0.021
NNC(=O)c1ccncc1	0.952 ± 0.018	0.959 ± 0.049	0.984 ± 0.051	0.8925 ± 0.00071	1.03 ± 0.028
COc1ccc(-c2coc3cc(O)ccc3c2=O)c(O)c1O	1.02 ± 0.035	0.993 ± 0.038	1.03 ± 0.014	1 ± 0.079	1.09 ± 0.028
Nc1ncnc2c1ncn2[C@H]1C[C@H](O)[C@@H](CO)O1	1.07 ± 0.064	1.06 ± 0.021	1.01 ± 0.044	1.05 ± 0.014	1.09 ± 0.064
CC(COc1ccccc1)NC(C)C(O)c1ccc(O)cc1 (stereo not given)	1.03 ± 0.096	0.966 ± 0.091	0.916 ± 0.017	1.18 ± 0.05	1.01 ± 0.076
CCN1CCCC1CNC(=O)c1cc(S(N)(=O)=O)ccc1OC (stereo not given)	0.985 ± 0.064	0.954 ± 0.023	1.02 ± 0.071	1.06 ± 0.22	0.959 ± 0.072
COC(=O)C[C@H]1C(C)(C)C(=O)[C@@H]2CC3C4=CC(=O)O[C@@H](c5ccoc5)[C@]4(C)CC[C@@H]3[C@@]1(C)C2=O (stereo not given in full)	0.924 ± 0.0042	1.01 ± 0.06	0.957 ± 0.03	1.04 ± 0.014	0.866 ± 0.062
O=C(O)c1cc(/N=N/c2ccc(S(=O)(=O)Nc3ccccn3)cc2)ccc1O	0.992 ± 0.0042	1 ± 0.078	1.04 ± 0.057	0.899 ± 0.083	0.837 ± 0.02
O=C1OCC(Cc2ccccc2)C1c1ccccc1 (stereo not given) [3-Benzyl-2-phenyl-butyrolactone]	1.07 ± 0.085	1.01 ± 0.014	0.978 ± 0.045	0.917 ± 0.12	1.1 ± 0.078
COc1ccc(-c2oc3cc(OC)c(OC)c(OC)c3c(=O)c2OC)cc1	0.978 ± 0.06	0.918 ± 0.06	1.02 ± 0.021	1.055 ± 0.0071	0.917 ± 0.087
COC(=O)C[C@H]1C2(C)CC34OC5(C)O[C@@]6([C@H](OC(C)=O)C(OC(C)=O)[C@]7(C)C(/C(=C(/O)C(C)C)C(=O)O[C@H]7c7ccoc7)[C@@]6(O5)[C@H](OC(C)=O)[C@@]3(O)C2OC(=O)C(C)C)[C@]14C (stereo not given in full)	1.02 ± 0.021	0.959 ± 0.1	1.01 ± 0.021	1.05 ± 0.14	1.08
C(=C\c1ccccc1)/CN1CCN(C(c2ccccc2)c2ccccc2)CC1	0.989 ± 0.072	1.09 ± 0.021	1.035 ± 0.0071	1.17 ± 0.11	0.936 ± 0.15
CC1(C)CC2C1CC[C@]1(CBr)CCC3C(CC(=O)O)C(=O)O[C@@]32C1 (stereo not given in full) [BROMO-3-HYDROXY-4-(SUCCIN-2-YL)-CARYOLANE gamma-LACTONE]	0.95 ± 0.085	1.03 ± 0.079	0.987 ± 0.033	1.08 ± 0.035	1.095 ± 0.0071
CNCCCN1c2ccccc2CCc2ccccc21	0.994 ± 0.023	0.933 ± 0.013	0.909 ± 0.041	0.868 ± 0.035	0.934 ± 0.045
Cc1ccc2c(Cl)cc(Cl)c(O)c2n1	1.01 ± 0.021	1.01 ± 0.15	1.07	1.06 ± 0.22	1.04 ± 0.067
